Data on 11 compounds can be found in ChEMBL document CHEMBL3988442, “University of Dundee, Small-Polar-MMV Screening Library” (2021).

Each structure is given as a SMILES string. For some of these results: Entries with a potency or affinity are not part of this list.

Common to all, as to design: scale not given: direction of the effect not stated beside the values
In assay [1] the target is Protein translocase subunit SecA (Escherichia coli (strain K12)) (UniProt P10408). Nature of the assay: Assay to Identify E. coli SecA ATPase Inhibitors. The assay is classed as functional. The note with it: 30 µM.
Assay [2] concerns the target T1, Ubiquitin-activating enzyme e1, putative (Leishmania donovani (strain BPK282A1)) (UniProt E9BSI1).
T1 sequence (whole entry): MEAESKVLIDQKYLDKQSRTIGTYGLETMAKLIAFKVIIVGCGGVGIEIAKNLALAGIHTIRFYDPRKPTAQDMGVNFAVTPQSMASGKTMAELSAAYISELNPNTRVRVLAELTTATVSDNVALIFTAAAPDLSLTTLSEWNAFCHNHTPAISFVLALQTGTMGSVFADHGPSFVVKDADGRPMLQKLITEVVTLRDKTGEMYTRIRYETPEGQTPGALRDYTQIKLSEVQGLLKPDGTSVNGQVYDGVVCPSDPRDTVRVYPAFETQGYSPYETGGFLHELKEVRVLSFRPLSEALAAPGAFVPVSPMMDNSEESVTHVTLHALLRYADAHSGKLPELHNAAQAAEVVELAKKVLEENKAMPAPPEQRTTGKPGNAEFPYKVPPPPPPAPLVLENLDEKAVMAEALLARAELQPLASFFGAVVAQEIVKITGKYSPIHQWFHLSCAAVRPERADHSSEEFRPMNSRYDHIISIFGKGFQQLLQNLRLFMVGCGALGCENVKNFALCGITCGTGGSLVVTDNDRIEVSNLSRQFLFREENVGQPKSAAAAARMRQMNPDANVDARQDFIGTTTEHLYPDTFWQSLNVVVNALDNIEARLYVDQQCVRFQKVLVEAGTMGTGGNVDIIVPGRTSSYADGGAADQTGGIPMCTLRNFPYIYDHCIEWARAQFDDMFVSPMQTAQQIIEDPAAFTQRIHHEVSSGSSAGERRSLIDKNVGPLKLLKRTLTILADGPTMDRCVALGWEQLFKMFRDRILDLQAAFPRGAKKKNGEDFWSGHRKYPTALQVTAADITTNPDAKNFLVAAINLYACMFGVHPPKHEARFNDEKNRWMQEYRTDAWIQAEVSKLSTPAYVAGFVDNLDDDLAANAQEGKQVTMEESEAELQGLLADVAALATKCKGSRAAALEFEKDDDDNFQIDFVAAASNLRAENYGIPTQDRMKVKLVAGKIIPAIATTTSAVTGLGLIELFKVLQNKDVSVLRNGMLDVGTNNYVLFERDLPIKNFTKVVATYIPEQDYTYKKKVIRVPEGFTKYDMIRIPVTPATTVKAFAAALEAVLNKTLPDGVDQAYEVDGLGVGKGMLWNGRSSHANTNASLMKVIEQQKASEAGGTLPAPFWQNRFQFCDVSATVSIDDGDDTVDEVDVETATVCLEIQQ
Nature of the assay: Leishmania donovani Ubiquitin Activating Enzyme (LdE1). The following applies: 30 µM. The assay is classed as functional.

In assay [3] the target is AMP-activated protein kinase, AMPK (Homo sapiens) (UniProt P54646+O43741+P54619+Q9UGJ0+Q9Y478+Q13131+Q9UGI9). Nature of the assay: AMP-dependent Kinase enzyme assay. An in vitro enzyme assay that detects ADP turnover that is directly proportional to AMPK activity. This uses naive AMPK that is activated during the assay with MK-8722. The assay is classed as functional. The note with it: 30 µM.

Assay [4] has as its target Sialic acid-binding Ig-like lectin 9 (Homo sapiens) (UniProt Q9Y336). As to the kind of experiment: Hs-Siglec9 ALPHAscreen SOP 20170721. The note with it: 10 µM.
In assay [5] the test system is Trypanosoma cruzi. Nature of the assay: Trypanosoma cruzi phosphomannomutase and mannose-1-phosphate guanylyltransferase assay. The assay is classed as functional. The note with it: 10 µM.
For assay [6], the target named is T2, Arginase-2, mitochondrial (Homo sapiens) (UniProt P78540).
T2 sequence (whole entry): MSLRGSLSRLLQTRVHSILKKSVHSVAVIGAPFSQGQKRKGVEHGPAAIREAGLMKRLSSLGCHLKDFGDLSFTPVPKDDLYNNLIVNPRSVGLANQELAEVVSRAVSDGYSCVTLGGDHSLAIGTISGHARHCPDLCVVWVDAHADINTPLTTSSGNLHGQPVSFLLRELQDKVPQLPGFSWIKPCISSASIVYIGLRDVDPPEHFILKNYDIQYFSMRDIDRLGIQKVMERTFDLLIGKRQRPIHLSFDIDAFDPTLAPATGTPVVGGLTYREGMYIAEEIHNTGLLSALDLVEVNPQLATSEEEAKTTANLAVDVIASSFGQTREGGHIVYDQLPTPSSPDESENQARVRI
Nature of the assay: in vitro enzyme assay to detect the production of urea directly proportional to the activity of Arginase II. Further: in the data most compounds retested in dose-response had high values. The note with it: 33.3 µM. The assay is classed as functional.

Assay [7] concerns the target T3, Proteasome subunit beta (Trypanosoma cruzi) (UniProt O96673).
T3 sequence (whole entry): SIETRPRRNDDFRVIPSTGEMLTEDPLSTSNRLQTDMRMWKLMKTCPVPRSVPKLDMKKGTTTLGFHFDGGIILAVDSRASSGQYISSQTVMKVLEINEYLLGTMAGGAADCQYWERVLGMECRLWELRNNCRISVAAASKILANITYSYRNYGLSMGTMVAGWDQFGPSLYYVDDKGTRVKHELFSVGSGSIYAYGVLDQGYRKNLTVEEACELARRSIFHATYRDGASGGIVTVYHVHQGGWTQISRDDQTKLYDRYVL
Nature of the assay: Trypanosoma cruzi proteasome chymotrypsin-like activity (TcProtChymo) assay. Further: in the data most compounds retested in dose-response had high values. The class given is functional. The note with it: 9.37 µM.

For assay [8], the species on record is Homo sapiens. Nature of the assay: To identify inhibition of the IFN signalling (Jak-Stat) pathway via expression of an eGFP reporter gene under the control of an IFN-stimulated response element (ISRE) containing MxA promoter. The assay is classed as functional. The note with it: 30 µM.
Assay [9] has as its target T4, Tyrosyl-tRNA synthetase, putative (Trypanosoma cruzi (strain CL Brener)) (UniProt Q4DSP6).
T4 sequence (whole entry): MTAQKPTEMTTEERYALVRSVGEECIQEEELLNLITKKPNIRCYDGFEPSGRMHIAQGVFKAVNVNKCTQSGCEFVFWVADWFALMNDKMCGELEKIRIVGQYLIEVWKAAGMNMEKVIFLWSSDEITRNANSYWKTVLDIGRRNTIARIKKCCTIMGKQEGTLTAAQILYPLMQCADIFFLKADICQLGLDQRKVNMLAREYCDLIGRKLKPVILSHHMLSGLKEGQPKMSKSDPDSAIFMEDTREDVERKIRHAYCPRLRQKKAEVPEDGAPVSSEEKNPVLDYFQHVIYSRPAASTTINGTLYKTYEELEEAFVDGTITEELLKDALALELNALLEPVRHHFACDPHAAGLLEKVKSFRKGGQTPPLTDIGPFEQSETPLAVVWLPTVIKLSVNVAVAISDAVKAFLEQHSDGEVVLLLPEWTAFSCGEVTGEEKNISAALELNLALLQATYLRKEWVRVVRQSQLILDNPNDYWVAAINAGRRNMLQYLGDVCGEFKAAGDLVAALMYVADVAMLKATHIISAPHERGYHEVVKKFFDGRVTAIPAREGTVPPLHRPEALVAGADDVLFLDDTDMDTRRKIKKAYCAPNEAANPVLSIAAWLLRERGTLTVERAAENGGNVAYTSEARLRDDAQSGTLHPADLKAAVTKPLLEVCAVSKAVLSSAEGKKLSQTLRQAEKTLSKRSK
Nature of the assay: Trypanosoma cruzi tyrosyl tRNA synthetase (TcYRS) _High Tyrosine SOP. Further: in the data most compounds retested in dose-response had high values. The assay is classed as functional. The note with it: 30 µM.

The target of assay [10] is T4, Tyrosyl-tRNA synthetase, putative (Trypanosoma cruzi (strain CL Brener)). As to the kind of experiment: Trypanosoma cruzi tyrosyl tRNA synthetase (TcYRS) SOP. The assay is classed as functional. The following applies: 30 µM.
For assay [11], the target named is Chromo domain-containing protein 1 (Saccharomyces cerevisiae (strain ATCC 204508 / S288c) (Baker's yeast)) (UniProt P32657). As to the kind of experiment: ScCHD-1 Enzyme Inhibition Assay. Further: in the data most compounds retested in dose-response had high values. The class given is functional. The following applies: 30 µM.
Chain of Chromo domain-containing protein 1 (Saccharomyces cerevisiae (strain ATCC 204508 / S288c) (Baker's yeast)) (P32657 whole entry, the tested form may be a part): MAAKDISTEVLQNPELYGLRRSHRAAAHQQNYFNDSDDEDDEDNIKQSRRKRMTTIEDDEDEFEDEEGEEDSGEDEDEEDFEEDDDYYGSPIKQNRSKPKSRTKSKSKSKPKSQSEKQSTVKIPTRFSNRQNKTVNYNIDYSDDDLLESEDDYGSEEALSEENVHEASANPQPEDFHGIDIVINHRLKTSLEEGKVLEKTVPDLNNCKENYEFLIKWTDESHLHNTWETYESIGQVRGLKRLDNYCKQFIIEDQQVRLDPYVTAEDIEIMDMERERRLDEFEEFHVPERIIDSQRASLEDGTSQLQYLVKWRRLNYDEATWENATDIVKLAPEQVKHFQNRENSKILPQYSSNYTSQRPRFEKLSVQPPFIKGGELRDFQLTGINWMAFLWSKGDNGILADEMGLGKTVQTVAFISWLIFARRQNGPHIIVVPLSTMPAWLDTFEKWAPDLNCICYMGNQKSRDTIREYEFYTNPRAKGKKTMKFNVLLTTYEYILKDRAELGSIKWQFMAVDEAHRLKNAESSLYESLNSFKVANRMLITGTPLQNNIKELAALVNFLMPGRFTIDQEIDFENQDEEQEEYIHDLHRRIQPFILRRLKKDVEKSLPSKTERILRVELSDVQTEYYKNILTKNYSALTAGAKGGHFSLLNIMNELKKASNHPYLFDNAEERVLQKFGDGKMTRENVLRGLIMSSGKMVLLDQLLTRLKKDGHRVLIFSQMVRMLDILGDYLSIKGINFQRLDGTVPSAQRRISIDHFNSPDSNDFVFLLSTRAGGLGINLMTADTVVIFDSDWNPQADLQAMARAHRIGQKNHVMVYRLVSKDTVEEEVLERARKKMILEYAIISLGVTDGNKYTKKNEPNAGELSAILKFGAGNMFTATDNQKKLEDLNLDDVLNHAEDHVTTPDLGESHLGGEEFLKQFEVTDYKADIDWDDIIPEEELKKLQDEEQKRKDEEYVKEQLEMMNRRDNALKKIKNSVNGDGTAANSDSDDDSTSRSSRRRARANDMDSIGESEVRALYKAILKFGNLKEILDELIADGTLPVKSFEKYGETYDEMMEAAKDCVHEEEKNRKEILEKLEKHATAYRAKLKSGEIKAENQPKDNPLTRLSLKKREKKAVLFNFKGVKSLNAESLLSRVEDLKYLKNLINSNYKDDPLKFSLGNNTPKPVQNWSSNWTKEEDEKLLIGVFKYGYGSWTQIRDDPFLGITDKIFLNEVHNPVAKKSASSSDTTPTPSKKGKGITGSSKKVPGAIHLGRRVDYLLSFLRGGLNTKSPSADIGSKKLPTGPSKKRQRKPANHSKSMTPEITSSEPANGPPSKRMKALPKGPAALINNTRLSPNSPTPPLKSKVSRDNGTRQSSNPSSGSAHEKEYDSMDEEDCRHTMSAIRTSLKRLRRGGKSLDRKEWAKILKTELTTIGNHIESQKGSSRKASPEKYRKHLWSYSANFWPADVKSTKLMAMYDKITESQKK

Chain of Sialic acid-binding Ig-like lectin 9 (Homo sapiens) (Q9Y336 whole entry): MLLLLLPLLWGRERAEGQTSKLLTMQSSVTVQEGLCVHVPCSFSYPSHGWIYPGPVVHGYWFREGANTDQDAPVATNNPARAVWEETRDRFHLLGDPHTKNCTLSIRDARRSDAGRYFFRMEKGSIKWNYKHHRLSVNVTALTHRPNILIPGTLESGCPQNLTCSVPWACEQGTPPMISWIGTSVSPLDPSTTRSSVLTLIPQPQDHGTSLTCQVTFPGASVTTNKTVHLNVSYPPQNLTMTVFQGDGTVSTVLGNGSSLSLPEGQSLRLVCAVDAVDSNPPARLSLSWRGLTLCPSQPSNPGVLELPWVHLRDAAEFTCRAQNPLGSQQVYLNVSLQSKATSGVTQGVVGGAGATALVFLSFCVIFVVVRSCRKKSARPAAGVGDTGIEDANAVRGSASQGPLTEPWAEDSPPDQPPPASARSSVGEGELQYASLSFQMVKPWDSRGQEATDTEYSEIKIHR
Chain of Protein translocase subunit SecA (Escherichia coli (strain K12)) (P10408 whole entry): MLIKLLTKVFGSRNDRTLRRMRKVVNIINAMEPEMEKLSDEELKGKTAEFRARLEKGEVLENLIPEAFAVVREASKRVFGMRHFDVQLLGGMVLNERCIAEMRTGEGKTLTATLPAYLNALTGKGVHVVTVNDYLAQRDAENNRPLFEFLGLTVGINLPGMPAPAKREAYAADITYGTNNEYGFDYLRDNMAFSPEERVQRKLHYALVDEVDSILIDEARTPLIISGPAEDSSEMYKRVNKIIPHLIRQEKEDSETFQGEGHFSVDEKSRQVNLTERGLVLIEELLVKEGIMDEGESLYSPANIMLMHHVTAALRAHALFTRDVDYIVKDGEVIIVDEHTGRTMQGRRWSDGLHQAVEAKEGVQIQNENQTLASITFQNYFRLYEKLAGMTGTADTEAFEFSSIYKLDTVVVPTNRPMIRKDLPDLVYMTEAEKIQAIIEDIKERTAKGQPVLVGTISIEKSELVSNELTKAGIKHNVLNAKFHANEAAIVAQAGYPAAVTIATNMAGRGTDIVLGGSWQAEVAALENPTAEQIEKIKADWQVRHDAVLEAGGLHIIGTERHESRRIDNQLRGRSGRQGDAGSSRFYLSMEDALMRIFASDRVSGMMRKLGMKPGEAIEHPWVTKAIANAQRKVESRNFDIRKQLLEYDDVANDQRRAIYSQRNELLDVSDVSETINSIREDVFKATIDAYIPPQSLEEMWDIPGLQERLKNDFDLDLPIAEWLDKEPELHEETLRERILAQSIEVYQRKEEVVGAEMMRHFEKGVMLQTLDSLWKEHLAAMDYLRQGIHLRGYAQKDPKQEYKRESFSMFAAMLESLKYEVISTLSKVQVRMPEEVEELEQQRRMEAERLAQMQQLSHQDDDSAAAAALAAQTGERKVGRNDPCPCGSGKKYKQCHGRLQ

As to `Cc1nc(CNC(=O)NCCc2ccc(N(C)C)cc2)cs1`, the Percent Effect in [1] was -4.53%; in [2], 10.8%; in assay [3], 6.12%; in assay [4], 13.5%; in assay [5] it was 1.23%; in assay [6] it was -5.61%. In addition, the Percent Effect in [7] is -1.98%; in [8], -15.3%; in [9], 9.36%; in assay [10], 18.5%; in assay [11], -10.4%.

As for `O=C(C[C@@H]1COC[C@H]2CN(Cc3ccc(F)cc3)C[C@@H]12)N1CCCCO1`, the Percent Effect in assay [1] is -4.42%; in [2], 6.67%; in assay [3] it was 4.91%; in assay [4] it was 6.17%; in assay [5] it was -2.36%; in assay [6], -0.176%. Besides, the Percent Effect is 16.1% in assay [7]; 19% in [8]; 2.12% in assay [9]; 7.69% in [10]; -5.03% in [11].

Consider `Cc1ccc(C(=O)NC2CCN(C(=O)Nc3ccccn3)CC2)o1`, for which the Percent Effect in [1] was -3.11%; in [2] it was 10.4%; in [3], -3.63%; in assay [4], -17.5%; in [5], -7.15%; in assay [6], -2.32%. Besides, the Percent Effect in [7] was 6.71%; in assay [8], 9.29%; in assay [9] it was 2.86%; in assay [10], 14.1%; in assay [11], -18.9%.

On to `Cc1cccc(CN2C[C@@H]3CN(C(=O)NC(C)C)C[C@@H]3C2=O)c1`, for which the Percent Effect in assay [1] was 0.524%; in assay [2], 5.2%; in assay [3], 3%; in [4], 7.17%; in [5], -1.87%; in [6], -35.9%. For the same compound, the Percent Effect was 11.2% in assay [7]; -7.06% in assay [8]; 6.45% in [9]; 13.6% in assay [10]; 1% in assay [11].

As to `CCCc1nc(C(=O)N2CCCn3nc(CCC(=O)O)cc3C2)cs1`, the Percent Effect in [1] is -7.52%; in [2], 5.41%; in assay [3], 2.34%; in assay [4], 4.25%; in [5] it was 1.54%; in assay [6], 2.38%. For the same compound, the Percent Effect in [7] is 11%; in [8], 3.31%; in assay [9], 3.7%; in assay [10] it was 9.76%; in assay [11] it was -5.37%.

With `CCN1CCN(CC(O)c2ccc(F)cc2)CC1` (stereo unspecified), the Percent Effect in assay [1] was -4.5%; in assay [2], 2.7%; in assay [3], -2.92%; in [4] it was 3.74%; in assay [5], -2.92%; in assay [6] it was -0.401%. In addition, the Percent Effect in [7] was 3.96%; in assay [8], 3.68%; in [9], 5.42%; in assay [10] it was 13.6%; in assay [11], -6.3%.

For the compound `O=C(C(CNCc1ccncc1)c1ccccc1)N1CCOCC1` (stereo unspecified), the Percent Effect in assay [1] is 0.622%; in [2] it was 5.2%; in [3] it was 0.193%; in [4], 1.44%; in assay [5] it was -6.59%; in assay [6], -8.28%. For the same compound, the Percent Effect was 18.3% in assay [7]; 17.2% in [8]; 3.23% in assay [9]; 11.1% in assay [10]; -2.54% in [11].

Turning to `CCn1cnnc1C1CCN(C(=O)COCCc2ccccc2)CC1`, the Percent Effect in [1] was -1.96%; in assay [2], 7.79%; in assay [3], 0.519%; in assay [4], -7.71%; in [5], 5%; in assay [6] it was -5.26%. The Percent Effect is 6.71% in assay [7]; -1.88% in assay [8]; -2.86% in [9]; 2.35% in [10]; -12.8% in assay [11].

Take `CNCC(=O)N1CC(c2cc(Nc3ncccn3)nc(C)n2)C1`: the Percent Effect in [1] is 0.103%; in assay [2], 10.7%; in [3], 6.11%; in assay [4], -7.15%; in [5], -4.33%; in [6], -1.63%. In addition, the Percent Effect was 8.9% in [7]; 13.8% in assay [8]; 10.6% in [9]; 16.7% in [10]; -1.56% in assay [11].

Regarding `CN(C)C(=O)C1CN(Cc2ccccc2)CCN(S(C)(=O)=O)C1` (stereo unspecified), the Percent Effect was -5.51% in assay [1]; 17.6% in assay [2]; 8.68% in assay [3]; 7.06% in assay [4]; 4.35% in assay [5]; -3.02% in assay [6]. For the same compound, the Percent Effect in assay [7] was 3.12%; in [8], 11.2%; in [9] it was 2.15%; in assay [10] it was 9.09%; in assay [11], -19.2%.

As for `CCC(NC(=O)C1CCN(S(=O)(=O)N(C)C)CC1)c1ccc(C)c(C)c1` (stereo unspecified), the Percent Effect in assay [1] was 0.26%; in assay [2], 0%; in assay [3], 0.886%; in [4], 1.28%; in [5] it was -2.46%; in assay [6], 19.3%. In addition, the Percent Effect is 8.82% in [7]; -10.2% in assay [8]; -2.15% in assay [9]; 1.24% in assay [10]; -0.385% in assay [11].
